The nature of assay [1]: qHTS assay to identify small molecule antagonists of the estrogen receptor alpha (ER-alpha) signaling pathway using the BG1 cell line in the presence of 0.1 nM 17-beta-estradiol - cell viability counter screen (AID 1259241). Also: nearly all actives have a fitted effect of over 40% in size. The essentials: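 Measures cytotoxicity alongside the ER-alpha antagonist readout: VM7Luc4E2 cells, charcoal-stripped serum, 0.1 nM 17beta-estradiol final, 22 hr compound incubation at 37C, CellTiter-Fluor fluorescence.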

Assay [2] is described as follows: qHTS assay to identify small molecule antagonists of the androgen receptor (AR) signaling pathway using the MDA cell line in the presence of 0.5 nM R1881 - cell viability counter screen (AID 1259242). Also: nearly all actives have a fitted effect of over 45% in size. The gist of the method:
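Steps: plate MDA-kb2 cells, rest 5 hr at 37C without CO2; pin in compounds in DMSO; add R1881 to 0.5 nM final; incubate 16 hr; add CellTiter-Fluor, 30 min; read fluorescence.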

The target in assay [3] is Estrogen receptor (Homo sapiens) (UniProt P03372). Description: qHTS assay to identify small molecule antagonists of the estrogen receptor alpha (ER-alpha) signaling pathway using the BG1 cell line in the presence of 0.1 nM 17-beta-estradiol (AID 1259244). Also: nearly all actives have a fitted effect of over 50% in size. The gist of the method: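 Antagonist mode: compounds in DMSO are pinned onto VM7Luc4E2 reporter cells, 0.1 nM final 17beta-estradiol is added, and after 22 h at 37C luciferase luminescence is measured with ONE-Glo.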
Sequence of Estrogen receptor (Homo sapiens) (P03372 whole entry, looked up): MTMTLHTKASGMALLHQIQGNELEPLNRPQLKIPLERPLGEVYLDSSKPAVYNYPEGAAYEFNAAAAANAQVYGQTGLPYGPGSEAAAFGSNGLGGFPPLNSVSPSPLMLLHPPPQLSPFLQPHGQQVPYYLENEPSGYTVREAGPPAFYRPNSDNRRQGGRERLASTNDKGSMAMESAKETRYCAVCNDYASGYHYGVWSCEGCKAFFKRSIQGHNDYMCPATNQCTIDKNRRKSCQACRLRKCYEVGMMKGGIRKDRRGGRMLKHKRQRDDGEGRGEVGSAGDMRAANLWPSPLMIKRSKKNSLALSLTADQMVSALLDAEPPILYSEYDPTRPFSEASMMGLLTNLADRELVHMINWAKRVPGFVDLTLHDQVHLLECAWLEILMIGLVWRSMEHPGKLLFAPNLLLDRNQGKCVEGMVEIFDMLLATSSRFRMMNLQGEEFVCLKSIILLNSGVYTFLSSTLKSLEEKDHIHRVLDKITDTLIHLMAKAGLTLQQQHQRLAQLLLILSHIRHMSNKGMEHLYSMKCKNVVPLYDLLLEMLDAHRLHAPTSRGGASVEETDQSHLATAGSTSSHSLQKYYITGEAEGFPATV
(In general: qHTS replaces the single test concentration by a dilution series.)

Assay [4] in a line: qHTS assay to identify small molecule phospholipidosis (PLD) inducers (AID 1259344; active = well fitted curve in the direction sought with a large enough effect; an effect the other way counts as inactive or inconclusive). The gist of the method: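 Accumulated phospholipid, stained red by LipidTOX during 24 h compound treatment of HepG2 cells at 37 C, is quantified from images as pit number and intensity, normalised per cell using Hoechst-stained nuclei.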
The nature of assay [5]: qHTS assay to identify small molecule HDAC inhibitors - cell viability counter screen (AID 1259365). Also: series mostly up to about 92 µM; nearly all actives have a fitted effect of over 50% in size. The essentials:
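Following a 2hr exposure of overnight-plated wild-type HCT-116 cells to DMSO-delivered compounds, CellTiter-Glo was added and luminescence recorded after 30min at room temperature.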

Assay [6] is described as follows: qHTS assay to identify small molecule agonists of the sonic hedgehog signaling (Shh) pathway - cell viability counter screen (AID 1259366). Also: nearly all actives have a fitted effect of over 50% in size. Also: potency is read from the fitted curve at half-maximal effect. The essentials:
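After a 4hr attachment at 37C, NIH/3T3 cells bearing an integrated Gli1-driven luciferase reporter were dosed with compounds. Treatment lasted 24hr, with the final hour including CellTiter-Fluor for a fluorescence viability measurement.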

Assay [7] in a line: qHTS assay to identify small molecule antagonists of the sonic hedgehog signaling (Shh) pathway - cell viability counter screen (AID 1259367). Also: nearly all actives have a fitted effect of over 55% in size. Also: potency is read from the fitted curve at half-maximal effect. The gist of the method: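 CellTiter-Fluor signal in conditioned medium-stimulated 3T3 Gli1-Luc cells, 23 hr compound exposure, 37C.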
Assay [8] can be described thus: qHTS assay to identify small molecule agonists of the sonic hedgehog signaling (Shh) pathway (AID 1259368; calls by dose curve;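 also: NIH/3T3-derived 3T3Gli1-Luc cells carrying a stable Gli1-driven firefly luciferase reporter; series mostly up to about 92 µM; nearly all actives have a fitted effect of over 15% in size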). The gist of the method: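 Cells of a mouse NIH/3T3 clone stably expressing luciferase under the Gli1 transcriptional response element are exposed to test chemicals for 24 hr at 37 C. Pathway activation is detected as a rise in luminescence.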
A short description of assay [9]: qHTS assay to identify small molecule antagonists of the sonic hedgehog signaling (Shh) pathway (AID 1259369; calls by dose curve; also: nearly all actives have a fitted effect of over 45% in size; also: potency is read from the fitted curve at half-maximal effect). The gist of the method:
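Cells are plated and held 4hr at 37 C, compounds (DMSO) are pinned in, conditioned medium is added to stimulate the pathway, and after 24hr luciferase reagent is added for 30min before luminescence is read.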

The nature of assay [10]: qHTS assay to identify small molecule agonists of the androgen receptor (AR) signaling pathway in the presence of an antagonist - cell viability counter screen (AID 1259379).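 Also: MDA-kb2 human breast cancer cells carrying an MMTV luciferase reporter; series mostly up to about 92 µM; nearly all actives have a fitted effect of over 25% in size.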 The essentials: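 Cytotoxicity is assessed by CellTiter-Fluor in MDA-kb2 cells carrying an MMTV-driven luciferase reporter. Cells receive 3.0uM nilutamide plus compounds at 15 concentrations and incubate 16 hr at 37C without CO2 before fluorescence reading.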

Assay [11] can be described thus: qHTS assay to identify small molecule agonists of the estrogen receptor beta (ER-beta) signaling pathway - cell viability counter screen (AID 1259380). Also: nearly all actives have a fitted effect of over 30% in size. Also: potency is read from the fitted curve at half-maximal effect. The essentials:
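Cytotoxicity is measured in parallel with the reporter screen: after 16 hr compound exposure at 37C and a 2 hr LiveBLAzer step, CellTiter-Glo is added to the same ER-beta-UAS-bla HEK293T wells and luminescence read after 30 min.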

The target of assay [12] is Estrogen receptor (Homo sapiens) (UniProt P03372). Description: qHTS assay to identify small molecule agonists of the estrogen receptor alpha (ER-alpha) signaling pathway in the presence of an antagonist (AID 1259383; calls by dose curve; also: top concentration of the series differs between compounds; nearly all actives have a fitted effect of over 15% in size). The gist of the method:
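Agonist-mode confirmation in the presence of the ER antagonist ICI-182,780 at 10.0nM final. Breast-derived VM7Luc4E2 reporter cells were exposed to compounds for 22hr, and ERE-driven luciferase was quantified by luminescence.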

Assay [13] can be described thus: qHTS assay to identify small molecule HDAC inhibitors (AID 1259364).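 Also: wild-type HCT-116 cells with endogenous class I/II HDAC activity; top concentration of the series differs between compounds; nearly all actives have a fitted effect of over 45% in size.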 The essentials:
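Cells (HCT-116, wild type) are seeded at 1,500 per well, incubated overnight, treated with compound in DMSO for 2 hr, then developed with HDAC-Glo I/II reagent for 30 min at room temperature.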

The target in assay [14] is Estrogen receptor beta (Homo sapiens) (UniProt Q92731). Description: qHTS assay to identify small molecule agonists of the estrogen receptor beta (ER-beta) signaling pathway (AID 1259377; active = well fitted activation curve with a large enough effect in the signal ratio in the repeat runs, not every such curve was filed as active; the % refers to the signal ratio). The essentials: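 In HEK293T cells bearing a UAS-beta-lactamase reporter under ER-beta control, DMSO-delivered compounds were incubated for 16 hr at 37C. Activity was detected as fluorescence 2 hours after LiveBLAzer B/G FRET substrate addition.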
Sequence of Estrogen receptor beta (Homo sapiens) (Q92731 whole entry, looked up): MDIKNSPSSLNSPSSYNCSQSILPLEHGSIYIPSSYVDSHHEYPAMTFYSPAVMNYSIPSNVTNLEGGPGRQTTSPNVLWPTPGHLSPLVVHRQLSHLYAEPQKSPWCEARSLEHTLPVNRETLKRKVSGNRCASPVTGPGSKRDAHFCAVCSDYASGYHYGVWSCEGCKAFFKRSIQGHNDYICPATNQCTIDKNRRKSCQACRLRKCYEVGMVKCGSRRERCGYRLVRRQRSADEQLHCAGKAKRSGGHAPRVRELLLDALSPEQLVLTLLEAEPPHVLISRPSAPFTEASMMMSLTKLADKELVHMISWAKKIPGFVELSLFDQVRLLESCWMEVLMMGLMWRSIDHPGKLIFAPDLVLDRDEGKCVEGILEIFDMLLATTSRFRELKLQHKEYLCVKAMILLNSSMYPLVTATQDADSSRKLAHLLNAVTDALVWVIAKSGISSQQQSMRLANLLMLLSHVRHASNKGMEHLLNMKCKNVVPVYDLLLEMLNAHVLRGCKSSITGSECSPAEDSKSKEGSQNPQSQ

Assay [15] can be described thus: qHTS assay to identify small molecule antagonists of the estrogen receptor beta (ER-beta) signaling pathway - cell viability counter screen (AID 1259382).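 Also: HEK293T cells carrying ER-beta-UAS-bla reporter stimulated with estradiol; series mostly up to about 92 µM; nearly all actives have a fitted effect of over 55% in size.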 The gist of the method: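 Cytotoxicity counter screen multiplexed with the beta-lactamase antagonist assay: GripTite HEK293T ER-beta-bla cells were treated 16 hr with test chemicals in the presence of 1nM 17-beta-estradiol, and viability was measured by CellTiter-Glo.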

The target in assay [16] is Estrogen receptor beta (Homo sapiens) (UniProt Q92731). Description: qHTS assay to identify small molecule antagonists of the estrogen receptor beta (ER-beta) signaling pathway (AID 1259378; active = well fitted inhibition curve with a large enough effect in the signal ratio in the repeat runs, not every such curve was filed as active; the % refers to the signal ratio; also: potency is read from the fitted curve at half-maximal effect). The essentials: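 Antagonist mode: compounds added to beta-lactamase reporter HEK293T ER-beta-UAS cells stimulated with E2 (1nM final), 16 hr at 37C. LiveBLAzer B/G FRET substrate, 2 hours room temperature, fluorescence read-out.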

The nature of assay [17]: qHTS assay to identify small molecule agonists or antagonists of the thyroid stimulating hormone receptor (TSHR) signaling pathway - wild type cell line counter screen (AID 1259384; calls by dose curve). The essentials: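 Counter screen in untransfected Hek293: compounds (15-point titration, triplicate) plus phosphodiesterase inhibitor Ro20-1724 added after 18 h plating; 30 min RT. Intracellular cAMP via competitive d2/cryptate immunoassay, 1 h incubation.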

For assay [18], the target named is Thyrotropin receptor (Homo sapiens) (UniProt P16473). Description: qHTS assay to identify small molecule antagonists of the thyroid stimulating hormone receptor (TSHR) signaling pathway (AID 1259385; calls by dose curve; also: nearly all actives have a fitted effect of over 20% in size; also: potency is read from the fitted curve at half-maximal effect). The essentials: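 Antagonist mode: compound-treated TSHR-expressing HEK293 cells were stimulated with 1.5 ng/mL TSH (final) in presence of Ro20-1724 for 30 min at RT. HTRF cAMP detection after 1 h; each compound tested at 15 concentrations, triplicate.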
Sequence of Thyrotropin receptor (Homo sapiens) (P16473 whole entry, looked up): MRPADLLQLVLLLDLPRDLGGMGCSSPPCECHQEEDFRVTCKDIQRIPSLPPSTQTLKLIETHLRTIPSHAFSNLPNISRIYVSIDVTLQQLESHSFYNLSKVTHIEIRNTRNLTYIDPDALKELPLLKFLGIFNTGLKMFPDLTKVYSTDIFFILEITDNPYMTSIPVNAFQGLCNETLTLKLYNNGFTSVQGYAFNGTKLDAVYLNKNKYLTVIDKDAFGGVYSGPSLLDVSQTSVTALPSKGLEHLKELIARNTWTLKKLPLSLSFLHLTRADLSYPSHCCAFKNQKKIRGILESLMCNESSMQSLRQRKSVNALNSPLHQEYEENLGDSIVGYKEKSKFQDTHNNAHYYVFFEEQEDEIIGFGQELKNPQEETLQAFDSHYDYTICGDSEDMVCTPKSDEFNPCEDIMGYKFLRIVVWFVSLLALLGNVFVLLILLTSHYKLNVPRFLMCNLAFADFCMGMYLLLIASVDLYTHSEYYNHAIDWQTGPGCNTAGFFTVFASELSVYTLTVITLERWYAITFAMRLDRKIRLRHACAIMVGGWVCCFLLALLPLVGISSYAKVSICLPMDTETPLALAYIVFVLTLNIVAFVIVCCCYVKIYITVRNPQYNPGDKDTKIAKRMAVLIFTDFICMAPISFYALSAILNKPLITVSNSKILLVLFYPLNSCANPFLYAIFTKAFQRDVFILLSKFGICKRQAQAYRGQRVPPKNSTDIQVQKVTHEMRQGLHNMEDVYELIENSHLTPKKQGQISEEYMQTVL

Where “and” joins values, the source holds several entries; their conditions need not be identical. Equal entries are not always repeated. Unmarked numbers belong to inactive results. Records with an inconclusive call do not appear. Calls of active or inactive are those of the source. Unless noted, calls follow the shape of the dose curve; as a rule, active = well fitted curve in the direction sought with a large enough effect in the repeat runs; inconclusive = weak or mixed curves; inactive = no such curve, though single readings can be large; an effect the other way counts as inactive or inconclusive.

Turning to `COc1ccc2[nH]c(S(=O)Cc3ncc(C)c(OC)c3C)nc2n1` (configuration not stated), the Potency result in assay [1], in assay [2], in assay [3], in assay [4], in [6] and in assay [7] was “inactive” in each case. Further, the Potency entry in [9], in [10], in assay [11] and in assay [12] was “inactive” each time. The result in assay [5] and in assay [8] was inactive.

Consider `CC[C@@H]1C[C@H](N(Cc2cc(C(F)(F)F)cc(C(F)(F)F)c2)C(C)=O)c2cc(C(F)(F)F)ccc2N1C(=O)OC(C)C`, for which the Potency entry in assay [1], in assay [2], in assay [3], in assay [13], in assay [6] and in assay [7] was “inactive” in each case. Besides, the Potency result in assay [14], in assay [10] and in assay [11] was “inactive” throughout. In addition, the compound was called inactive in [5] and in assay [8]. In assay [9], the Potency was 9.69 µM (active).

Take `CN(C)CC[C@@H](c1ccc(Br)cc1)c1ccccn1`: the Potency result in [1], in assay [2], in assay [3], in [4], in assay [6] and in assay [7] was “inactive” throughout. Further, the Potency entry in assay [9], in [10], in assay [15] and in assay [12] was “inactive” in each case. Besides, the call in [5] and in [8] was inactive.

As for `c1ccc(CNCc2ccccc2)cc1`, the Potency entry in assay [1], in [2], in assay [3], in [13], in [6] and in assay [7] was “inactive” in each case. In addition, the Potency entry in assay [9], in [14], in assay [16], in assay [10], in assay [11] and in assay [15] was “inactive” in each case. In addition, the Potency entry in assay [12], in assay [17] and in assay [18] was “inactive” throughout. Besides, the outcome in [5] and in assay [8] was inactive.

As for `Cc1ccc(C(C)c2ccc(C)c(C)c2)cc1C`, the Potency result in [1], in assay [2], in [3], in [13], in assay [6] and in assay [7] was “inactive” each time. Also, the Potency entry in assay [9], in assay [16], in [10], in [11], in assay [15] and in assay [17] was “inactive” in each case. The outcome in [5] and in assay [8] was inactive.

On to `O=C(Nc1ccccc1)OCC(CN1CCCCC1)OC(=O)Nc1ccccc1` (configuration not stated), for which the Potency result in assay [1], in [2], in assay [3], in assay [4], in assay [13] and in assay [7] was “inactive” each time. For the same compound, the Potency result in assay [10] and in assay [17] was “inactive” throughout. Moreover, in [8], the outcome was inactive. In addition, the Potency in assay [16] is 26.6 µM (active); in assay [11] it was 26.6 µM (active); in assay [18] it was 18.8 µM (active).

`CCCCCc1ccc(N)cc1`: the Potency entry in assay [1], in assay [2], in assay [3], in assay [13], in [6] and in assay [7] was “inactive” each time. Also, the Potency result in [9], in assay [14], in assay [16], in assay [10], in [17] and in assay [18] was “inactive” each time. The outcome in assay [5] and in [8] was inactive.

Take `Cn1sccc1=O`: the Potency entry in assay [1], in [2], in assay [3], in assay [13], in assay [10] and in assay [11] was “inactive” throughout. For the same compound, the Potency result in assay [15], in [12] and in assay [18] was “inactive” each time. Besides, the outcome in [5] and in assay [8] was inactive. The Potency was 48.6 µM (active) in [6]; 27.3 µM (active) in assay [7]; 12.2 µM (active) and 3.06 µM (active) in assay [9].

Turning to `CCOC(=O)CC(C)C`, the Potency result in [1], in assay [2], in assay [3], in assay [13], in assay [6] and in assay [7] was “inactive” throughout. Also, the Potency entry in assay [9], in [16], in assay [10], in assay [15], in [12] and in assay [17] was “inactive” in each case. Besides, in [18], the Potency entry is “inactive”. For the same compound, the result in assay [5] and in assay [8] was inactive.

These data come from PubChem BioAssay (Tox21).
